According to PubChem BioAssay (Tox21):
Inconclusive results are not listed. Entries that show only a call come without a potency. Active and inactive are the calls of the source. Unless noted, calls come from the whole dose curve.

Assays:
[1] = qHTS assay to identify small molecule antagonists of the vitamin D receptor (VDR) signaling pathway - cell viability counter screen (AID 743225; active = well fitted curve in the direction sought with a large enough effect in the repeat runs; an effect the other way counts as inactive or inconclusive; note: nearly all actives have a fitted effect of over 50% in size)
Method in brief: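 HEK293T VDR-bla; cpd + 1a,25-(OH)2D3 3 nM final, 16 h 37C/5% CO2; B/G FRET substrate 2 h RT; then CellTiter-Glo 30 min RT, luminescence.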

[2] = qHTS assay to identify small molecule agonists of the NFkB signaling pathway (AID 1159509; active = well fitted curve in the direction sought with a large enough effect in the signal ratio in the repeat runs, not every such curve was filed as active; the % refers to the signal ratio; note: series mostly up to about 61 µM)
Method in brief: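 Beta-lactamase reporter assay run in quantitative high-throughput format on an NF-kB-responsive ME-180 line, with 5 hr compound treatment and a FRET-based blue/green fluorescence readout.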

[3] = qHTS assay to identify small molecule agonists of the NFkB signaling pathway - cell viability counter screen (AID 1159515); note: series mostly up to about 61 µM; nearly all actives have a fitted effect of over 55% in size
Method in brief: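 Cells are seeded (2,000 NFkB-bla ME-180 per well), rested overnight, and dosed with DMSO-dissolved compounds for 5 hr at 37 C. Viability is then read by CellTiter-Glo luminescence after 30 min at room temperature.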

[4] = qHTS assay to identify small molecule agonists of the endoplasmic reticulum stress response signaling pathway (AID 1159516; active = well fitted activation curve with a large enough effect in the signal ratio in the repeat runs, not every such curve was filed as active; the % refers to the signal ratio)
Method in brief: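 Cells are seeded at 1,500 per well and incubated overnight. Compounds in DMSO are added for 5 hr at 37 C, then beta-lactamase FRET substrate for 2 hr at room temperature, and fluorescence at 460 and 530 nm is measured.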

[5] = qHTS assay to identify small molecule agonists of the endoplasmic reticulum stress response signaling pathway - cell viability counter screen (AID 1159517);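 note: HeLa cells carrying an ER stress response element beta-lactamase reporter; series mostly up to about 61 µM; nearly all actives have a fitted effect of over 50% in size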
Method in brief: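 After overnight attachment, ESRE-bla HeLa cells were treated with Tox21 library compounds for 5 hr. CellTiter-Glo luminescence, read 30 min post-addition at room temperature, reported viability.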

[6] = qHTS assay to identify small molecule agonists of the AP-1 signaling pathway - cell viability counter screen (AID 1159525); note: nearly all actives have a fitted effect of over 55% in size
Method in brief: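 Intracellular ATP by Cell Titer Glo luminescence (30 min, RT) in the same ME-180 AP-1-bla wells after the 5 h compound exposure at 37 °C. Normalised to tetra n-octyl ammonium bromide and DMSO controls.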

[7] = qHTS assay to identify small molecule agonists of the AP-1 signaling pathway (AID 1159526)
[8] = qHTS assay to identify small molecule antagonists of the retinoid acid receptor (RAR) signaling pathway - cell viability counter screen (AID 1159551; active = well fitted curve in the direction sought with a large enough effect in the repeat runs; an effect the other way counts as inactive or inconclusive; note: nearly all actives have a fitted effect of over 35% in size)
Method in brief: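 Cells (C3RL4) are plated, incubated overnight, dosed with compound in DMSO, then given retinol at 1 uM final. After 6 h at 37 C, CellTiter-Glo is added and luminescence read following 30 min at room temperature.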

[9] = qHTS assay to identify small molecule antagonists of the retinoic acid receptor (RAR) signaling pathway (AID 1159552; active = well fitted curve in the direction sought with a large enough effect in the repeat runs; an effect the other way counts as inactive or inconclusive; note: nearly all actives have a fitted effect of over 50% in size)
Method in brief: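 Retinol at 1 uM final stimulated RARE-luciferase expression in C3RL4 cells exposed to test compounds for 6 hr at 37 C. Reduced luminescence, read 30 min after detection reagent, indicated pathway antagonism.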

[10] = qHTS assay to identify small molecule agonists of the retinoic acid receptor (RAR) signaling pathway (AID 1159553; active = well fitted curve in the direction sought with a large enough effect in the repeat runs; an effect the other way counts as inactive or inconclusive)
Method in brief: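 Seed C3RL4 reporter cells at 1,000 per well and incubate overnight at 37 C. Add compounds in DMSO, incubate 6 hr. Add luciferase reagent, wait 30 min at room temperature, read luminescence.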

[11] = qHTS assay to identify small molecule agonists of the RXR signaling pathway - cell viability counter screen (AID 1159529; active = well fitted curve in the direction sought with a large enough effect in the repeat runs; an effect the other way counts as inactive or inconclusive; note: nearly all actives have a fitted effect of over 50% in size; note: potency is the fitted concentration of half-maximal effect)
Method in brief: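 Steps: seed RXR-alpha-UAS-bla HEK 293T cells in assay medium containing 2% charcoal-stripped FBS; incubate 5 hr; add compounds in DMSO; incubate 16 hr at 37 C; after the bla read, add CellTiter-Glo and read luminescence at 30 min.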

[12] = qHTS assay to identify small molecule antagonists of the retinoid-related orphan receptor gamma (ROR-gamma) signaling pathway - cell viability counter screen (AID 1159520; active = well fitted curve in the direction sought with a large enough effect in the repeat runs; an effect the other way counts as inactive or inconclusive; note: nearly all actives have a fitted effect of over 50% in size)
Method in brief: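 Cytotoxicity was read from cellular ATP (CellTiter-Glo luminescence) after 16 hr at 37 C with 1 uM doxycycline induction. The inducer was added 2 hr after compound transfer to Tet-on ROR gamma CHO cells.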

[13] = target: Nuclear receptor ROR-gamma (Homo sapiens) (UniProt P51449); test: qHTS assay to identify small molecule antagonists of the retinoid-related orphan receptor gamma (ROR-gamma) signaling pathway (AID 1159521; active = well fitted curve in the direction sought with a large enough effect in the repeat runs; an effect the other way counts as inactive or inconclusive)
Method in brief: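 Cells were plated, rested 4 h at 37 C, exposed to compounds for 2 h, then given 1 uM final doxycycline hyclate to induce RORγ expression. After 16 h, ONE-Glo luminescence from the ROR response element reporter was measured.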

[14] = target: Retinoic acid receptor RXR-alpha (Homo sapiens) (UniProt P19793); test: qHTS assay to identify small molecule agonists of the RXR signaling pathway (AID 1159527); note: nearly all actives have a fitted effect of over 35% in size
Retinoic acid receptor RXR-alpha (Homo sapiens), sequence (P19793 whole entry, looked up): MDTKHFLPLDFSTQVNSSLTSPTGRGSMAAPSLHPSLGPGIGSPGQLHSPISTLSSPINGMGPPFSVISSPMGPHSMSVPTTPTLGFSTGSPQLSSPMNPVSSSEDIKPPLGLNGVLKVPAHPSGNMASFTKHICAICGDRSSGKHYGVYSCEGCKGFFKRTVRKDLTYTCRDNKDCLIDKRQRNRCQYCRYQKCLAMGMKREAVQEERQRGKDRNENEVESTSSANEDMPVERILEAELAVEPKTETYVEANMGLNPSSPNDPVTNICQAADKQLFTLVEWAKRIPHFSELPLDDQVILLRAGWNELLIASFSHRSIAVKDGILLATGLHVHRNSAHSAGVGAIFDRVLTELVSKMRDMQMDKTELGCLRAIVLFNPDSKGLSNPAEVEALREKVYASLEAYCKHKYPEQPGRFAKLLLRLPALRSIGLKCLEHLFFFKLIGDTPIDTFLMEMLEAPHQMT
Method in brief: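 Cells plated at 2,000/well, rested 5 hr at 37 C, pin-dosed with DMSO compound solutions, incubated 16 hr, then loaded with B/G FRET substrate for 2 hr at RT before dual-emission fluorescence reading.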

SMILES | Potency [1] | outcome [2] | outcome [3] | outcome [4] | outcome [5] | outcome [6] | outcome [7] | Potency [8] | Potency [9] | Potency [10] | Potency [11] | Potency [12] | Potency [13] | Potency [14]
COCc1c(C(C)C)nc(C(C)C)c(/C=C/[C@@H](O)C[C@@H](O)CC(=O)O)c1-c1ccc(F)cc1 | inactive | inactive | inactive | inactive | inactive | inactive | inactive | inactive | inactive | inactive |  |  |  | 
O=C(OCCOCCO)c1ccccc1Nc1cccc(C(F)(F)F)c1 | inactive | inactive | inactive | inactive | inactive | inactive | inactive | inactive |  | inactive |  |  |  | 
C[C@@H]1C[C@H]2[C@@H]3CCC4=CC(=O)C=C[C@]4(C)[C@@]3(F)[C@@H](O)C[C@]2(C)[C@@]1(O)C(=O)CO |  | inactive | inactive | inactive | inactive | inactive | inactive | inactive |  |  | inactive |  |  | 
Oc1ccc(Nc2ccccc2)cc1 |  | inactive | inactive | inactive | inactive | inactive | inactive | inactive | inactive | inactive | 30.9 µM (active) |  |  | 
CCCCC(CC)CNCC(CC)CCCC (stereo not given) | inactive | inactive | inactive | inactive |  | inactive | inactive | inactive |  | inactive | inactive | inactive | inactive | inactive
CCc1c2c(nc3ccc(OC(=O)N4CCC(N5CCCCC5)CC4)cc13)-c1cc3c(c(=O)n1C2)COC(=O)[C@]3(O)CC |  | inactive | inactive |  | inactive | inactive |  | inactive |  |  |  | inactive |  | 
